Experimental data as given in PubChem BioAssay AID1903 (Southern Research Specialized Biocontainment Screening …, 2009).
The campaign covered roughly 310,000 compounds. About 1,200 (0.39%) were called active. The rule behind the calls is not given here. The list is a sample of the results. Entries with a potency or affinity are not part of this list.

The compounds below were run against Large T antigen (Simian virus 40) (UniProt P03070) (assay: TAg ATPase/helicase activity blockers – biochemical (AID 1903)). Settings: SV40 large T antigen ATPase/helicase inhibition assay; at 20 µM; stronger effect = higher value.
Large T antigen (Simian virus 40), sequence (P03070 whole entry, looked up): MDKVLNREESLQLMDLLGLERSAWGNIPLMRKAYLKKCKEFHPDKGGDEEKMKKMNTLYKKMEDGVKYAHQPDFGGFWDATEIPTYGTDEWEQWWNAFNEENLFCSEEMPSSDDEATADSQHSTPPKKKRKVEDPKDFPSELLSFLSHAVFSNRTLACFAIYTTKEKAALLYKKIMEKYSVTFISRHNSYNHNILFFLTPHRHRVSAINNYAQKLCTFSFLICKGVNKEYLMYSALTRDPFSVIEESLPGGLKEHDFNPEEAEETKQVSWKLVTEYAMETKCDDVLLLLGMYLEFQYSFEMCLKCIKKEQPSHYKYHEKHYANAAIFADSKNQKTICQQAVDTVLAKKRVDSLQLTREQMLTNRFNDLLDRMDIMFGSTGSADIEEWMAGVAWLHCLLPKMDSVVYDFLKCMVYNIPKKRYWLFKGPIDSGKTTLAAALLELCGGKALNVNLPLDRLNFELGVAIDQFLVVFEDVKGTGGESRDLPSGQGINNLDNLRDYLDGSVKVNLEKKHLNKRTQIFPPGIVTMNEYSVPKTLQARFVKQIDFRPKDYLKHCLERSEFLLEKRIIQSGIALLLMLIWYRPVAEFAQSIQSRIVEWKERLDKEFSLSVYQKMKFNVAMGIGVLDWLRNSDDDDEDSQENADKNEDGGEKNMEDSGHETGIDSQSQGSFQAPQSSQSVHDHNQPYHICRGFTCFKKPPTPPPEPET

inhibition, inactive:
Cc1ccc(NC(=O)CN(C)C(=O)C2COc3ccccc3O2)cc1 (stereo not drawn) 6.98%, Cc1ccc(S(=O)(=O)NC2=NCN(CC(=O)O)CN2)cc1 7.75%, CC(=O)n1cc([C@H]2C=C(C(=O)N3CCN(Cc4ccc5c(c4)OCO5)CC3)O[C@@H](OCCCCO)C2)c2ccccc21 21.8%, CCOc1ccc(CNS(=O)(=O)c2ccc3c(c2)CC(=O)N3C)cc1 11.9%, CCOc1ccc(Oc2nc(Nc3ccc(C)cc3)nc(N(C)C)n2)nn1 -0.33%, COc1ccc(-n2ncc3c(=O)n(CC(=O)Nc4ccc(S(=O)(=O)N5CCOCC5)cc4)cnc32)cc1 5.14%, COC(=O)C(N)Cc1ccc(O)c(O)c1 (stereo not drawn) 20.9%, COC(=O)[C@@H](N)Cc1ccc(O)c(O)c1 10%, COC(=O)c1ccc(NC(=O)COc2cccc3c2OC(C)(C)C3)cc1 -1.91%, CC(=O)Nc1sc(N/N=C\c2ccccc2F)nc1-c1cccs1 9.59%, CC(=O)Nc1sc(N/N=C\c2cccc(Cl)c2)nc1-c1cccs1 18.8%, CC(=O)Nc1sc(N/N=C\c2ccccc2Cl)nc1-c1cccs1 34.5%, CC(=O)Nc1sc(N/N=C\c2ccccc2)nc1-c1cccs1 21%, COc1cc(/C=N\Nc2nc(-c3ccc(C)cc3)c(NC(C)=O)s2)ccc1O 35.9%, CCOc1cc(/C=N\Nc2nc(-c3ccc(C)cc3)c(NC(C)=O)s2)ccc1O 26.6%, OCCN(CCO)c1ccc(C(c2ccc(Cl)cc2)c2ccc(N(CCO)CCO)cc2Cl)c(Cl)c1 2.12%, COC(=O)c1c(-c2ccccc2)noc1-c1ccccc1 8.1%, O=C(c1cccc(S(=O)(=O)N2CCOCC2)c1)N1CCCCCC1 0.39%, Cc1ccc(NC(=O)CN2CCc3cc4c(cc3C2C)OCCCO4)cc1 (stereo not drawn) 8.62%, CN1C(C(=O)Nc2ccc(OC(F)(F)F)cc2)=CC(c2ccco2)=NS1(=O)=O 8.59%, COC(=O)c1sc2cc([N+](=O)[O-])cc(SCC(C)C)c2c1N 10.4%, COc1cc(Cl)cc(C#N)c1OCC(=O)O -0.11%, Cc1c(NCc2ccccc2O)c(=O)n(-c2ccccc2)n1C 29%, Cc1c(N=NC2=C(O)CCCC2=O)c(=O)n(-c2ccccc2)n1C -2.74%, CC1=CC(=Nc2c(C)n(C)n(-c3ccccc3)c2=O)C=C(C)C1=O 2.58%, CCC(C)C1=CC(=Nc2c(C)n(C)n(-c3ccccc3)c2=O)C=C(C(C)CC)C1=O (stereo not drawn) 4.02%, CC(=O)/C(N=Nc1c(C)n(C)n(-c2ccccc2)c1=O)=C(\C)O 1.99%, Cc1c(N=Nc2ccc(O)cc2)c(=O)n(-c2ccccc2)n1C 28%, Cc1[nH]c2ccccc2c1N=Nc1c(C)n(C)n(-c2ccccc2)c1=O 6.57%, Cc1c(N=NC2=C(O)CC(C)(C)CC2=O)c(=O)n(-c2ccccc2)n1C 4.32%, CCNC(=O)c1c(NC(=O)C2COc3ccccc3O2)sc2c1CCCC2 (stereo not drawn) -3.17%, COc1ccc(/C=N/NC(=O)CNc2c(Br)cc(C)cc2Br)c(C(=O)O)c1OC -1.95%, Cc1nc(-c2nc(-c3c(C(=O)NNC(=O)Nc4cccc(Cl)c4)noc3C)cs2)cs1 8.51%, Cc1ccc(C(=O)OCC(=O)N2CC(C)CC(C)C2)cc1S(=O)(=O)N1CCOCC1 (stereo not drawn) -0.25%, COc1ccc(N(C(C)C(=O)Nc2ccc(S(=O)(=O)N3CCOCC3)cc2)S(C)(=O)=O)cc1 (stereo not drawn) 22.9%, Cc1ccc(S(=O)(=O)NNC(=O)Nc2ccc([N+](=O)[O-])cc2)c(C)c1 7.86%, NC(=O)COC(=O)CNC(=O)c1sc2ccccc2c1Cl 4.69%, c1ccc2cc(OCCOCCOc3ccc4ccccc4c3)ccc2c1 5.7%, CC1=NN(c2cccc(F)c2)C(=O)/C1=C/c1ccc(N(C)C)cc1 8.44%, CCN(CC)c1ccc(/C=C2/C(=O)ON=C2C)cc1 29.4%, Cc1oc2ccccc2c1CC(=O)NCCCN(C)C -4.93%, Cc1cc(C)n(C(=O)CNC(=O)c2ccccc2F)n1 9.87%, Cc1ccccc1NN=Nc1nc2c([nH]1)c(=O)n(C)c(=O)n2C 14.1%, Cc1ccc(NN=Nc2nc3c([nH]2)c(=O)n(C)c(=O)n3C)cc1 9.3%, OC(COc1c(F)cc(Br)cc1F)CN1CCOCC1 (stereo not drawn) 2.96%, O=C(CNC(=O)[C@@H]1Cc2ccccc2CN1)Nc1ccc2c(c1)OCCO2 10.2%, COc1cc(/C=C2/C(=N)N3C(c4ccccc4)=CSC3=NC2=O)ccc1OCC(=O)O 31%, C/C=C/c1ccc(OCC(=O)OCC)c(OC)c1 10.1%, Cc1ccc2c(nc3s/c(=C\c4ccc(-c5ccccc5C(=O)O)o4)c(=O)n32)c1C 21.4%, CCOc1cc(-c2c(C)c(C)nc(N)c2C#N)ccc1O 17.1%, C/C=C/c1ccc(OCC(=O)O)c(OC)c1 10.3%, Cc1ccc2nc(/C(C#N)=C/c3ccc(-c4ccccc4C(=O)O)o3)[nH]c2c1 24%, COCCCNC(=O)/C(C#N)=C/c1ccc(OCC(=O)O)c(OC)c1 34.6%, CC1=C(C#N)c2nc(N)c(C#N)c(C)c2/C1=C\c1ccc(C)cc1 12.2%, Cc1c(C(=O)Nc2ccccc2F)sc2ncn(CC(=O)N3CCCCC3)c(=O)c12 7.79%, Brc1cccc(/C=N/Nc2nc(N3CCCCC3)nc(N3CCCCC3)n2)c1 3.51%, CCOC(=O)c1ccccc1NC(=S)N1CCN(C2CCCCC2)CC1 7.91%, Cc1ccc2cccc(Oc3ncnc4scc(-c5ccc(Cl)cc5)c34)c2n1 25.5%, O=S(=O)(NCc1ccccn1)c1ccccn1 9.8%, CCn1cc(C(=O)N2CCN(c3ccccc3)CC2)c(=O)c2cc(S(=O)(=O)N3CCOCC3)ccc21 4.92%, CCOc1ccc(Br)cc1S(=O)(=O)Nc1cccnc1 11.2%, O=C(NCCc1ccccn1)C1CC(=O)N(Cc2ccccc2Cl)C1 (stereo not drawn) 15.4%, Brc1ccccc1-n1nnc(-c2cccnc2)n1 12.4%, CCCCN(C(=N)N1CCCCC1)c1nc(C)c([N+](=O)[O-])c(=O)[nH]1 9.69%, Nc1cc(=O)[nH]c(SCC(=O)NNC(=O)Cc2ccccc2)n1 10.8%, O=c1[nH]c(NC2CCCCC2)c([N+](=O)[O-])c(=O)[nH]1 4.57%, S=C1Cc2ccccc2C(c2ccc(Cl)cc2)N1 (stereo not drawn) 2.33%, CCn1c(SCC(=O)Nc2ccc(NC(C)=O)cc2)nnc1C1CC1 12.8%, CCn1nnnc1SCC(=O)Nc1ccc(N(C)C)cc1 37.7%, CCc1ccc(NC(=O)CSc2nnc(-c3cnccn3)n2C)cc1 14.9%, Cc1ccc(NC(=O)CSc2nnc(C)c(=O)n2N)cc1 14.2%, Cc1ccc(NC(=O)CSc2nnc(-c3cnccn3)n2C)cc1C 29.7%, CCn1c(SCC(=O)Nc2ccc(F)cc2)nnc1C1CC1 3.39%, CCCCn1nnnc1SCC(=O)Nc1ccc(C)cc1 -2.62%, CC(=O)Nc1ccc(NC(=O)CSc2nnc(C)c(=O)n2N)cc1 12.1%, O=C(CSc1ccc(-c2cccc([N+](=O)[O-])c2)nn1)NCc1ccccc1 11.8%, CCCc1cc(=O)oc2cc(OC3CCCCC3=O)ccc12 (stereo not drawn) 18.5%, O=C(O)COc1ccc2c(c1)OCCO2 -3.88%, CCOC(=O)c1sc2nc(CC(=O)OC)nc(NCCN(CC)CC)c2c1C 28.4%, COc1ccc(NC(=O)CSc2nnc(-c3ccco3)c(-c3ccco3)n2)cc1OC 26.9%, Cc1cccc(NC(=O)CSc2nnc(-c3ccco3)c(-c3ccco3)n2)c1 35%, COC(=O)/C=C1/C(=O)N/C(=N\c2nc(C)cc(C)n2)N1c1ccc(OC)cc1 3.13%, COc1cc(/C=N/NC(=O)c2cccc(S(=O)(=O)N3CCCCC3)c2)cc(Br)c1O 10.6%, O=C(N/N=C/c1ccccn1)c1cccc(S(=O)(=O)N2CCCC2)c1 9.14%, COc1cc(/C=N/NC(=O)c2cccc(S(=O)(=O)N3CCCC3)c2)cc(OC)c1O 37.9%, CC(=O)Nc1ccc(/C=N/NC(=O)c2cccc(S(=O)(=O)N3CCOCC3)c2)cc1 8.56%, CCOc1cc(/C=N/NC(=O)c2cccc(S(=O)(=O)N3CCCC3)c2)ccc1OCC(=O)N(C)C 0.99%, O=C(N/N=C/c1cccnc1)c1cccc(S(=O)(=O)N2CCCC2)c1 17.7%, C/C(CC(=O)NC1CCCCCC1)=N\NC(=O)c1cnccn1 0.37%, COC(CNC(=O)C(=O)Nc1cc2c3c(c1)CCN3C(=O)CC2)OC 6.3%, COc1ccc(Cn2c(=O)[nH]c3cc(C(=O)NC4CCN(Cc5ccccc5)CC4)ccc32)cc1 1.67%, COc1ccc(C(CNC(=O)COc2ccc(F)cc2Br)N2CCCC2)cc1 (stereo not drawn) 5.54%, O=c1nc2n(c3cccc(Cl)c13)CCCCC2 5.2%
